PubChem BioAssay (NCATS)
Results filed as inconclusive are left out. Activity calls are given as the source filed them. Calls follow the shape of the dose curve; as a rule, active = well fitted curve in the direction sought with a large enough effect; inconclusive = small, poorly fitted or top-dose-only effect, or another doubt; inactive = no such curve, though single readings can be large; an effect the other way counts as inactive or inconclusive.

Tests used:
[1] = Viability qHTS for spleen associated tyrosine kinase inhibitor (SYKi) drug resistant MV4-11 cells (AID 1963824); also: nearly all actives have a fitted effect of over 35% in size
How it was run: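 CellTiter-Glo luminescence, read 10 min after reagent addition, reports viability after a 72 hr compound exposure. Cells are an MV4-11 line made resistant to SYK inhibition, seeded at 500 per well onto compound-containing plates.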

[2] = Cellular viability qHTS for adrenocortical cancer (ACC) cell line NCI-H295R (AID 1963990); also: nearly all actives have a fitted effect of over 60% in size
How it was run: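 Adrenocortical carcinoma cells, suspended at 300 000 cells/mL in serum-free DMEM plus ITS, rested overnight before pin transfer of compound. After two days' incubation, ATP-dependent luminescence was recorded and curve-fitted.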

[3] = Quantitative highthroughput screen to assess conditional lethalithy of NOMO1 cells grown in RPMI1640 with untreated serum (RPMI+s) (AID 1963876); also: nearly all actives have a fitted effect of over 35% in size
How it was run: (§1)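 Each medium arm—HPLM with 10% dialyzed FBS, or RPMI1640 with 5 mM glucose and 10% untreated or dialyzed FBS—was screened against an 11-point, 3-fold compound titration for 48 h at 37 °C, with CellTiter-Glo luminescence as endpoint.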

[4] = Quantitative highthroughput screen to assess conditional lethalithy of NOMO1 cells grown in RPMI1640 with dialyzed fetal bovine serum (RPMI+ds) (AID 1963877); also: nearly all actives have a fitted effect of over 30% in size; as to Viability: series mostly up to about 46 µM
How it was run: as §1

[5] = Quantitative highthroughput screen to assess conditional lethalithy of NOMO1 cells grown in Human Plasma-Like Medium with dialyzed fetal bovine serum (HPLM+ds) (AID 1963878); also: nearly all actives have a fitted effect of over 35% in size
How it was run: as §1

[6] = Quantitative highthroughput screen to assess conditional lethalithy of P12 Ichikawa cells grown in Human Plasma-Like Medium with dialyzed fetal bovine serum (HPLM+ds) (AID 1963879); settings: Potency: viability; also: nearly all actives have a fitted effect of over 35% in size; as to Viability: series mostly up to about 46 µM
How it was run: as §1

[7] = Quantitative highthroughput screen to assess conditional lethalithy of P12 Ichikawa cells grown in RPMI1640 with dialyzed fetal bovine serum (RPMI+ds) (AID 1963880); settings: Potency: P12-Ichikawa viability; also: nearly all actives have a fitted effect of over 35% in size
How it was run: as §1

[8] = Quantitative highthroughput screen to assess conditional lethalithy of P12 Ichikawa cells grown in RPMI1640 with untreated serum (RPMI+s) (AID 1963881); settings: Potency: viability; also: nearly all actives have a fitted effect of over 35% in size; as to Viability: series mostly up to about 46 µM
How it was run: as §1

[9] = Quantitative highthroughput screen to assess conditional lethalithy of SEM cells grown in Human Plasma-Like Medium with dialyzed fetal bovine serum (HPLM+ds) (AID 1963882); also: nearly all actives have a fitted effect of over 35% in size; as to Viability: series mostly up to about 46 µM
How it was run: as §1

[10] = Quantitative highthroughput screen to assess conditional lethalithy of SEM cells grown in RPMI1640 with unreated serum (RPMI+s) (AID 1963883); also: nearly all actives have a fitted effect of over 35% in size
How it was run: as §1

[11] = Quantitative highthroughput screen to assess conditional lethalithy of SEM cells grown in RPMI1640 with dialyzed fetal bovine serum (RPMI+ds) (AID 1963884); also: nearly all actives have a fitted effect of over 35% in size; as to Viability: series mostly up to about 46 µM
How it was run: as §1

Measured: Potency
Potency is read from the fitted curve at half-maximal effect.

CCN1/C(=C/C=C/c2sc3ccccc3[n+]2CC)Sc2ccccc21
active: [1] 0.058 µM | [2] 10 µM

CC1(C)C(N(O)C(=O)Nc2ccc(Cl)cc2)N(c2ccc(Cl)cc2)C(=O)N1CC(=O)NN=CC=Cc1ccc([N+](=O)[O-])o1 (centres undefined)
inactive: [3]

COc1cc2ncnc(Nc3ccc(F)c(Cl)c3)c2cc1NC(=O)C=CCN1CCCCC1
inactive: [3] | [4]

COc1ncc(Nc2ncc([C@H](C)N3CCN(S(C)(=O)=O)CC3)cc2-c2nc(C)nc(N)n2)cc1F
active: [1] 2.35 µM | [2] 0.224 µM

COc1cc(=C2C=c3ccccc3=N2)[nH]c1=Cc1[nH]c(C)cc1C
inactive: [3]

CCC(=O)OCC(=O)[C@@]1(OC(=O)CC)[C@@H](C)C[C@@H]2[C@H]3CCC4=CC(=O)C=C[C@]4(C)[C@@]3(F)[C@@H](O)C[C@@]21C
active: [3] 7.43 µM | [4] 5.9 µM | [5] 1.66 µM | [6] 5.9 µM | [7] 2.35 µM | [8] 4.69 µM

CC1(C)CCC[C@@]2(C)[C@@H]1CC[C@@]1(C)OC(=O)C[C@H]21
not listed: [1] | [2]
inactive: all other assays above

O=C1NC(=O)C(=Cc2cccc(C(F)(F)F)c2)S1
not listed: [1] | [2] | [10] | [11]
inactive: all other assays above

Cc1c(-c2cccc3c(CCCOc4cccc5ccccc45)c(C(=O)O)n(Cc4cccnc4)c23)c(COc2ccc(N3CCN([S+](=O)([O-])N(C)C)CC3)cc2)nn1C
inactive: [3] | [4] | [5] | [6] | [7]

O=c1ccc2ccc(O)c(O)c2o1
inactive: [3] | [4] | [5]

Cc1nc(NC(=O)N2CCC[C@@H]2C(N)=O)sc1-c1csc(C(C)(C)C)n1
active: [3] 2.35 µM | [4] 1.66 µM | [5] 1.48 µM | [6] 1.66 µM | [7] 2.35 µM | [8] 1.66 µM | [9] 1.05 µM | [10] 0.743 µM | [11] 1.05 µM

CC[C@H]1CN2CCc3cc(OC)c(OC)cc3[C@H]2C[C@@H]1C[C@@H]1NCCc2cc(OC)c(OC)cc21
active: [3] 0.469 µM | [4] 0.469 µM | [5] 0.526 µM | [6] 0.209 µM | [7] 0.418 µM | [8] 0.235 µM | [9] 0.166 µM | [10] 0.235 µM

CCCCC(C=O)NC(=O)C(CC(C)C)NC(=O)OCc1ccccc1 (centres undefined)
inactive: [3] | [4] | [5] | [6]

CN1CCC[C@H]1CCO[C@](C)(c1ccccc1)c1ccc(Cl)cc1
not listed: [1] | [2]
inactive: all other assays above

Cn1cc(C=C2C(=O)Nc3cccnc32)c2ccccc21
inactive: [5]
active: [3] 7.43 µM | [4] 9.35 µM | [6] 9.35 µM

CC1=C(CO)C(=O)O[C@@H]([C@@H](C)[C@H]2CC[C@H]3[C@@H]4C[C@H]5O[C@]56[C@@H](O)C=CC(=O)[C@]6(C)[C@@H]4CC[C@]23C)C1
active: [3] 0.372 µM | [4] 0.469 µM | [5] 0.296 µM | [6] 0.296 µM | [7] 0.264 µM | [8] 0.235 µM | [9] 0.235 µM | [10] 0.235 µM | [11] 0.264 µM

Nc1ncnc2c1ncn2[C@@H]1O[C@H](CO)C[C@@H]1O
inactive: [3] | [4] | [5] | [6] | [7] | [8]

CCC=CC[C@H]1C(=O)CC[C@@H]1CC(=O)OC
inactive: [3] | [4] | [5] | [6] | [7] | [8]

O=C1NC(=O)C(=Cc2ccc3nccc(-c4ccncc4)c3c2)S1
active: [3] 2.64 µM | [4] 1.32 µM | [5] 0.662 µM | [6] 7.43 µM | [7] 1.87 µM | [8] 1.87 µM | [9] 0.935 µM | [10] 0.935 µM | [11] 0.833 µM

CCCCCCCc1ccc(CCc2cccc(O)c2C(=O)O)cc1
inactive: [3] | [4] | [5] | [6] | [7] | [8]

CC(C)=CCCC(C)=CCCC(C)=CCCC(C)=CCCC(C)=CCCC(C)=CCCC(C)=CCCC(C)=CCCC(C)=CCO
not listed: [1] | [2] | [10] | [11]
inactive: all other assays above

C[C@H](Cn1cnc2c(N)ncnc21)OCP(=O)(O)O
not listed: [1] | [2]
inactive: all other assays above
